The full data set covers some 8,800 targets. This sample favours those with a hit. About 0.5% of all pairs of compound and target were hits.
Tests used:
Test in all cases: log2 fold change, soluble protein after heating vs DMSO (PISA); higher = thermal stabilisation; K562 lysate, 10 uM; active = over 0.2 and 3.5 SD of the protein, either way, in both replicates (recomputed)
[1] = compound: C1=CC=C(C=C1)[C@H](COC2=CC3=C(C=C2)NC(=O)N3)NC(=O)C4=CC=CN(C4=O)CC5=CC(=C(C=C5)F)F
How it was run: (§1)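 Log-two fold change in thermal stability relative to solvent controls is reported from duplicates. For each sample, crude K562 extract from dounce-homogenised pellets in PBS pH 7.4 with 1 mM MgCl2, at 1 mg/mL protein, was treated with 10 μM compound for 30 min. Aliquots heated for 3 min across 48°C-58°C were pooled, brought to 0.5% NP-40 at 4°C and cleared at 21,000xg for 90 min. The supernatant was quantified by TMTpro 16plex LC-MS/MS with channel sums equalised.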

[2] = compound: CC1=C(SC2=C1C(=N[C@H](C3=NN=C(N32)C)CC(=O)N)C4=CC=C(C=C4)Cl)C
How it was run: as §1

[3] = compound: CC1=C2C(=CC=C1)N=C(N(C2=O)C3=CC=CC=C3C)CN4C=NC5=C(N=CN=C54)N
How it was run: as §1

[4] = compound: Cc1sc2c(c1C)C(c1ccc(Cl)cc1)=N[C@@H](CC(=O)OC(C)(C)C)c1nnc(C)n1-2
How it was run: as §1

[5] = compound: c1ccc([C@@H]2C[C@H]2NC2CCNCC2)cc1
How it was run: as §1

Measured: log2 fold change

EIF2B5 (UniProt Q13144)
inactive: [1] -0.03 | [2] 0.007 | [3] 0.019 | [4] 0.023 | [5] 0.017

DSTN (UniProt P60981)
inactive: [1] 0.043 | [2] -0.051 | [3] -0.016 | [4] 0.018 | [5] -0.06

DYNC1I2 isoform 5 (UniProt Q13409)
inactive: [1] 0.049 | [2] -0.03 | [3] -0.012 | [4] -0.018 | [5] 0.021

EPHX2 (UniProt P34913)
inactive: [1] 0.021 | [2] 0.006 | [3] 0 | [4] 0.119 | [5] -0.012

DTWD1 (UniProt Q8N5C7)
inactive: [1] -0.003 | [2] 0.075 | [3] -0.004 | [4] 0.039 | [5] 0.095

FANCD2 isoform 1 (UniProt Q9BXW9)
inactive: [1] -0.002 | [2] 0.039 | [3] 0.012 | [4] -0.018 | [5] -0.054

FOXK1 (UniProt P85037)
inactive: [1] 0.022 | [2] 0.017 | [3] -0.001 | [4] 0.032 | [5] -0.009

EEF1A1P5 (UniProt Q5VTE0)
inactive: [1] 0.006 | [2] 0.011 | [3] 0.004 | [4] -0.067 | [5] -0.036

GALNT2 (UniProt Q10471)
UniProt Q10471, sequence (Q10471 whole entry, looked up): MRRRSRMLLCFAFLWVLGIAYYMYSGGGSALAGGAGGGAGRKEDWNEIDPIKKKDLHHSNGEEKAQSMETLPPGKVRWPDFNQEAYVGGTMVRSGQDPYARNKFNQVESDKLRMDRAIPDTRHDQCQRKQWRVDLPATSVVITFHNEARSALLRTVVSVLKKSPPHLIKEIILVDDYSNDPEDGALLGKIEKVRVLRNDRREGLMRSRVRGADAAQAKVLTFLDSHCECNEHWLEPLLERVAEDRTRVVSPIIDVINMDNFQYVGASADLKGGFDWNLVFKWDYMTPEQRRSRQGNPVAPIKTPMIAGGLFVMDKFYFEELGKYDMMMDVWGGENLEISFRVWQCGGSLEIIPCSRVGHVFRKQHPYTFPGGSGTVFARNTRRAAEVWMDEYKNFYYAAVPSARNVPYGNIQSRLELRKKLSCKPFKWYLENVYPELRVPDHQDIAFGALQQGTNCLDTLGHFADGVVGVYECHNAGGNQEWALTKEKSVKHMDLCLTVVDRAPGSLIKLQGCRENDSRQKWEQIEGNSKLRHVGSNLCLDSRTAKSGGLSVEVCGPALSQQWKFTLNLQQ
inactive: [1] 0.018 | [2] -0.009 | [3] 0.021 | [4] 0.004 | [5] -0.021

EEF1AKNMT (UniProt Q8N6R0)
UniProt Q8N6R0, sequence (Q8N6R0 whole entry, looked up): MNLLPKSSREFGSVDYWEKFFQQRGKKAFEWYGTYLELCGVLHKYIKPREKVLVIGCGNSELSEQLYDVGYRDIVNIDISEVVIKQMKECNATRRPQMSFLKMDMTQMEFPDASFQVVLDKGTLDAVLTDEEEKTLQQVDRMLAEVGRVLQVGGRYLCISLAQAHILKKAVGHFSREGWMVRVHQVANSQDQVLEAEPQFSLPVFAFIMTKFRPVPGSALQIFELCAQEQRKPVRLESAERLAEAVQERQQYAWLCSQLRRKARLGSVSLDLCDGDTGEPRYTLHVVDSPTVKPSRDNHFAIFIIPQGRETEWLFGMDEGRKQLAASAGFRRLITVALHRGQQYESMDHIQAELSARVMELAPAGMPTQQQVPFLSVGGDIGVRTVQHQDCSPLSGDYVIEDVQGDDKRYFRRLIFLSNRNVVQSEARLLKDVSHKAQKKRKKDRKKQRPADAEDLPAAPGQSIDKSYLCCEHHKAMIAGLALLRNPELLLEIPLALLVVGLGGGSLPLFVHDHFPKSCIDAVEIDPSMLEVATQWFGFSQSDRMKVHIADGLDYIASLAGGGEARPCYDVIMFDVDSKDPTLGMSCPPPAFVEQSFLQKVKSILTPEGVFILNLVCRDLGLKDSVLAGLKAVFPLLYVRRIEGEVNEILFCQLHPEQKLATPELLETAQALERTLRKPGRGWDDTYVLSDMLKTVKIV
inactive: [1] -0.012 | [2] -0.073 | [3] 0.013 | [4] 0.018 | [5] 0.042

ESRRA (UniProt P11474)
inactive: [1] 0.204 | [2] -0.018 | [3] 0.029 | [4] 0.046 | [5] 0.264

FXR1 (UniProt P51114)
inactive: [1] -0.028 | [2] -0.016 | [3] -0.009 | [4] 0.04 | [5] 0.027

FASTKD5 (UniProt Q7L8L6)
inactive: [1] -0.168 | [2] -0.056 | [3] -0.024 | [4] -0.002 | [5] 0.133

FYN (UniProt P06241)
inactive: [1] -0.323 | [2] -0.231 | [3] -0.052 | [4] 0.019 | [5] -0.112

EXOC4 (UniProt Q96A65)
inactive: [1] -0.001 | [2] 0.009 | [3] 0.016 | [4] 0.063 | [5] 0.054

FTSJ1 (UniProt Q9UET6)
inactive: [1] 0.016 | [2] 0.013 | [3] -0.025 | [4] -0.005 | [5] 0.048

GAPVD1 isoform 6 (UniProt Q14C86)
inactive: [1] -0.013 | [2] 0.002 | [3] 0.002 | [4] -0.011 | [5] 0.063

GGA2 (UniProt Q9UJY4)
UniProt Q9UJY4, sequence (Q9UJY4 whole entry, looked up): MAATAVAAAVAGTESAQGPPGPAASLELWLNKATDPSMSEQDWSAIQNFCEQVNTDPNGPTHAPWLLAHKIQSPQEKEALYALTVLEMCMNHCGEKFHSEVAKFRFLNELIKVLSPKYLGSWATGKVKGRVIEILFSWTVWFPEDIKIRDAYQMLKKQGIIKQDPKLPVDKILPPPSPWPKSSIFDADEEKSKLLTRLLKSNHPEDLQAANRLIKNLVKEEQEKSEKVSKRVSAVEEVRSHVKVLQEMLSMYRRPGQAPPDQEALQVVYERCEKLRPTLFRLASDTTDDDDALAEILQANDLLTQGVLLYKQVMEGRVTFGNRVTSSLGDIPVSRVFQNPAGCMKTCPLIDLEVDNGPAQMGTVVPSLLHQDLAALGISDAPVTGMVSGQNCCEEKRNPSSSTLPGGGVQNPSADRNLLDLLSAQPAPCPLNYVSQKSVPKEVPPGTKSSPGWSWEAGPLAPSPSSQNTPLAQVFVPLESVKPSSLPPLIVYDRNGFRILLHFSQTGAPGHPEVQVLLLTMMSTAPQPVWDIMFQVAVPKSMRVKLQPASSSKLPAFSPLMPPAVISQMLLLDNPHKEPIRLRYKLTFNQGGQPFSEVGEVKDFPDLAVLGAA
inactive: [1] -0.055 | [2] 0.011 | [3] -0.085 | [4] 0.062 | [5] 0.032

FAU (UniProt E9PR30)
inactive: [1] 0.001 | [2] 0.06 | [3] -0.008 | [4] 0.018 | [5] 0.135

GDPD1 (UniProt Q8N9F7)
inactive: [1] -0.047 | [2] 0.018 | [3] 0.117 | [4] 0.024 | [5] -0.036

FNBP1L (UniProt Q5T0N5)
inactive: [1] -0.082 | [2] -0.009 | [3] 0.012 | [4] -0.032 | [5] 0.029

GCLM (UniProt P48507)
inactive: [1] 0.01 | [2] -0.041 | [3] 0.02 | [4] 0.008 | [5] 0.006

EIF3I (UniProt Q13347)
inactive: [1] -0.038 | [2] 0.022 | [3] 0.01 | [4] 0.019 | [5] 0.033

GBF1 (UniProt Q92538)
inactive: [1] -0.044 | [2] 0 | [3] 0.005 | [4] 0.016 | [5] 0.011

GC isoform 3 (UniProt P02774)
inactive: [3] 0.007 | [4] -0.138 | [5] 0.107

EPS8L2 (UniProt Q9H6S3)
inactive: [1] 0.124 | [2] -0.09 | [4] 0.008 | [5] 0.037

FAT1 (UniProt Q14517)
inactive: [5] -0.092

EPN2 (UniProt I3L356)
inactive: [1] 0.12 | [2] -0.062 | [5] -0.235

DST isoform 3 (UniProt Q03001)
inactive: [1] -0.039 | [2] -0.033 | [5] 0.586

GBA2 (UniProt Q9HCG7)
inactive: [1] 0.046 | [2] 0.062 | [4] -0.094 | [5] -0.057

EPRS (UniProt P07814)
UniProt P07814, sequence (P07814 whole entry, looked up): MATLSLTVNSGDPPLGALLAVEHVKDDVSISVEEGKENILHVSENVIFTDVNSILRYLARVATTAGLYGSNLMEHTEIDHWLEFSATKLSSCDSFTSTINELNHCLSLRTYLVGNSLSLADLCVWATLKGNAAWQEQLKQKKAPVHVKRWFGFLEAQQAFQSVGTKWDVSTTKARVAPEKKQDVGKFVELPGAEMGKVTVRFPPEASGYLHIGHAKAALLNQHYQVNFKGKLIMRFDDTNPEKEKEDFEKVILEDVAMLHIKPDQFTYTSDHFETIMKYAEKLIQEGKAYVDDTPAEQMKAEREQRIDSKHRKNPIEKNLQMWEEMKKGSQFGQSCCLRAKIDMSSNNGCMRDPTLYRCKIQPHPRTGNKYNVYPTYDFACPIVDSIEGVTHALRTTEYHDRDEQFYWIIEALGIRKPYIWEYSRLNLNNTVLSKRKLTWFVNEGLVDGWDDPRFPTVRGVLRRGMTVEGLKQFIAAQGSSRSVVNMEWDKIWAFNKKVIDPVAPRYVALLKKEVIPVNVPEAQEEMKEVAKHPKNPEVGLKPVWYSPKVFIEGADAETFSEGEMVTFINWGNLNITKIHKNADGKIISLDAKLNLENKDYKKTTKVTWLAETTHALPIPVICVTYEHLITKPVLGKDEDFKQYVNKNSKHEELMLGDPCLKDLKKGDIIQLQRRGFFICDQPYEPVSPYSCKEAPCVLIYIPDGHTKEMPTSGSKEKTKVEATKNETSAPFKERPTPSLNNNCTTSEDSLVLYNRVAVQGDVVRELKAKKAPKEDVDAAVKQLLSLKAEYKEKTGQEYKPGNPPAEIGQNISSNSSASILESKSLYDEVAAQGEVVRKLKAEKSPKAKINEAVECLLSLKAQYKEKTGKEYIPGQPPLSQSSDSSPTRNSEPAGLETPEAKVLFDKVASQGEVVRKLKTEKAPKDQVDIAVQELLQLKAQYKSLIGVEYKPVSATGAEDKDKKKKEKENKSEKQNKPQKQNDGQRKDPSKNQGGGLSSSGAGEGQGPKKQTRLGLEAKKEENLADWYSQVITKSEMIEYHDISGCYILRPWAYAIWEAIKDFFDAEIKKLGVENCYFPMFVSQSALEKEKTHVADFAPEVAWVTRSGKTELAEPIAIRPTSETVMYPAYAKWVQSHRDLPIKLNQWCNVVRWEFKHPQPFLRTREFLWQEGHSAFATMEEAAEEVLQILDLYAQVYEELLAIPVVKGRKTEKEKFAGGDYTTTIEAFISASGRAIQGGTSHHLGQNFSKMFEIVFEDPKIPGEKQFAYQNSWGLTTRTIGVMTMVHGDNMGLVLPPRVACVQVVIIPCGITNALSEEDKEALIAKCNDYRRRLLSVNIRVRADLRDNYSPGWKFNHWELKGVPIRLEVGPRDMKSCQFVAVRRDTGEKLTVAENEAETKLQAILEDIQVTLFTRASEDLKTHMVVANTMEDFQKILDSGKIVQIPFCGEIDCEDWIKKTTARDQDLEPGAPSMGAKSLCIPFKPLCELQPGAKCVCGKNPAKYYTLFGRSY
inactive: [1] -0.005 | [2] 0.002 | [3] 0.003 | [4] 0.043 | [5] 0.016

FTSJ1 isoform 2 (UniProt Q9UET6)
inactive: [3] -0.089 | [5] -0.234

EIF2AK3 (UniProt Q9NZJ5)
inactive: [4] 0.025 | [5] 0.041

FOXL2 (UniProt P58012)
inactive: [1] 0.135 | [2] 0.129 | [4] 0.166

FAM204A (UniProt Q9H8W3)
inactive: [3] -0.102 | [5] -0.035

FBXO45 (UniProt P0C2W1)
inactive: [1] -0.079 | [2] -0.177 | [3] -0.004 | [5] 0.053

DYRK1A isoform 2 (UniProt Q13627)
inactive: [1] -0.001 | [2] -0.028 | [5] -0.339

EIF3I (UniProt Q5TFK1)
inactive: [5] 0.059

GART (UniProt C9JZG2)
inactive: [1] -0.131 | [2] 0.086 | [5] -0.366

ERBIN isoform 8 (UniProt Q96RT1)
inactive: [1] -0.012 | [2] 0.02 | [3] -0.04 | [4] 0.037 | [5] -0.048

FNDC3A (UniProt Q9Y2H6)
inactive: [5] -0.136

FKBP1A (UniProt P62942)
UniProt P62942, sequence (P62942 whole entry, looked up): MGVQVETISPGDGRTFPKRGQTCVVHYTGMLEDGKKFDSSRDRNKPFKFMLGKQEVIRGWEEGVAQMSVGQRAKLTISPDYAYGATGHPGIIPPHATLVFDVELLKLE
inactive: [1] 0.011 | [2] -0.134 | [3] -0.069 | [4] -0.01 | [5] -0.214

EHHADH (UniProt Q08426)
UniProt Q08426, sequence (Q08426 whole entry, looked up): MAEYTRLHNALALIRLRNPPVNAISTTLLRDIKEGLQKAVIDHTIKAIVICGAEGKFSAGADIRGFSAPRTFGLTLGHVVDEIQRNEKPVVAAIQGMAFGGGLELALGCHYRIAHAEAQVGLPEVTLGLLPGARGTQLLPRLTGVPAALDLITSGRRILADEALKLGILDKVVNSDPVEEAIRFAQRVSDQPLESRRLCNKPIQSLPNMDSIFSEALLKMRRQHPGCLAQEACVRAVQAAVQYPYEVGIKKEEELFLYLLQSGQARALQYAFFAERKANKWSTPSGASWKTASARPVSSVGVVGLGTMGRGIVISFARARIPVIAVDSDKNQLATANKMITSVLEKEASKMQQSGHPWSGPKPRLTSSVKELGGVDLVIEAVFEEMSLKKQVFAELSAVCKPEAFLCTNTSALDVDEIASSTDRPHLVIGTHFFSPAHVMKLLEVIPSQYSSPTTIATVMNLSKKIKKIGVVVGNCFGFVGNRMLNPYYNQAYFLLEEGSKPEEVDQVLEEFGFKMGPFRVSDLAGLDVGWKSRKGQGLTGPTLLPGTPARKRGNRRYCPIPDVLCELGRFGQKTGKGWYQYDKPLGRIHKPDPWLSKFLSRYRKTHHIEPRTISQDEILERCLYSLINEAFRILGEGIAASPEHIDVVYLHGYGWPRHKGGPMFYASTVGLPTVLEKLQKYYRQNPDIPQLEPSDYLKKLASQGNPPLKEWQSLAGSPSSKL
inactive: [1] 0.035 | [2] -0.143 | [4] -0.086 | [5] 0.031

EVI5L isoform 2 (UniProt Q96CN4)
inactive: [5] 0.036

FARSA (UniProt Q9Y285)
inactive: [1] 0.028 | [2] 0.171 | [3] -0.003 | [4] -0.028 | [5] -0.009

EPB41 isoform 4 (UniProt P11171)
inactive: [5] 0.106

ETHE1 (UniProt O95571)
inactive: [1] 0.008 | [2] 0.003 | [3] 0.008 | [4] 0.048 | [5] -0.147

FAM83A (UniProt Q86UY5)
inactive: [1] 0.065 | [2] -0.023 | [3] 0.063 | [4] 0.11 | [5] -0.039

GCA (UniProt P28676)
inactive: [5] -0.095

FMNL2 isoform 3 (UniProt Q96PY5)
inactive: [4] 0.089

FAT2 (UniProt Q9NYQ8)
inactive: [1] -0.009 | [2] 0.092 | [3] 0.104 | [5] -0.161

ESRRB isoform 1 (UniProt O95718)
inactive: [1] -0.147 | [2] 0.109 | [5] 0.321

GDE1 (UniProt Q9NZC3)
UniProt Q9NZC3, sequence (Q9NZC3 whole entry, looked up): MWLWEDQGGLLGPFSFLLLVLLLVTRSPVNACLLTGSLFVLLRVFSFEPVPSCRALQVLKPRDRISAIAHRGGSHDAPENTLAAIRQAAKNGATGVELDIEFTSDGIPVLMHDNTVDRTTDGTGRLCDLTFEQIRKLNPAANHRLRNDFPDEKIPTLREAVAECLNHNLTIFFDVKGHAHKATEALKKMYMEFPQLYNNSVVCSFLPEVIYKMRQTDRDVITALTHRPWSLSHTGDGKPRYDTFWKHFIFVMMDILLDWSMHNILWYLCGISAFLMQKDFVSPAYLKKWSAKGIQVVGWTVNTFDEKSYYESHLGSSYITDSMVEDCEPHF
inactive: [1] -0.085 | [2] -0.076 | [4] -0.067 | [5] 0.394

ELAVL4 (UniProt P26378)
UniProt P26378, sequence (P26378 whole entry, looked up): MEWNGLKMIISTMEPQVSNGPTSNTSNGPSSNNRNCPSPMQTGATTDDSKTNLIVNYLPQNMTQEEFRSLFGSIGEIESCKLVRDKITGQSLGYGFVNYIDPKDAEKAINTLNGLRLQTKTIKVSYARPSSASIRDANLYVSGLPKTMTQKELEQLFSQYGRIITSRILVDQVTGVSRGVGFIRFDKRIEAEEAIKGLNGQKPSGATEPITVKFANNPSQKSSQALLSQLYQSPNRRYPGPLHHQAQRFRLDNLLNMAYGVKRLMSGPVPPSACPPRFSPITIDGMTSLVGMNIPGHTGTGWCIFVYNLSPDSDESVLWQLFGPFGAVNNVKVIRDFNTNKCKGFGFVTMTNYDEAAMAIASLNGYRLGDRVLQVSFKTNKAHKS
inactive: [3] 0.018 | [4] -0.079 | [5] 0.095

FOXJ2 (UniProt Q9P0K8)
inactive: [1] 0.022 | [2] 0.06 | [4] 0.015 | [5] 0.039

FAM76B (UniProt Q5HYJ3)
inactive: [3] 0.066 | [4] 0.038 | [5] -0.099

GAPDH (UniProt P04406)
inactive: [1] 0.004 | [2] 0.008 | [3] -0.018 | [4] 0.008 | [5] 0.052

EID1 (UniProt Q9Y6B2)
inactive: [4] 0.024 | [5] -0.022

GAA (UniProt P10253)
inactive: [1] -0.001 | [2] -0.077 | [3] -0.157 | [5] -0.024

FAM111A (UniProt Q96PZ2)
inactive: [3] -0.008 | [4] -0.097

ERG28 (UniProt Q9UKR5)
inactive: [1] 0.001 | [2] -0.053 | [4] -0.08 | [5] 0.277

From the supplement of paper PMC10849652
